Whole data set: some 18,000 sequences, median “log2 normalized intensity” near 0.39, cut for the highest 2% near 6.6. What follows is part of a selection rich in the highest values, with near analogues and random picks from the rest.

For this assay, the target named is T1, HNF4alpha2 (COS-7 nuclear extract) (Homo sapiens, UniProt P41235 1-474).
T1 sequence: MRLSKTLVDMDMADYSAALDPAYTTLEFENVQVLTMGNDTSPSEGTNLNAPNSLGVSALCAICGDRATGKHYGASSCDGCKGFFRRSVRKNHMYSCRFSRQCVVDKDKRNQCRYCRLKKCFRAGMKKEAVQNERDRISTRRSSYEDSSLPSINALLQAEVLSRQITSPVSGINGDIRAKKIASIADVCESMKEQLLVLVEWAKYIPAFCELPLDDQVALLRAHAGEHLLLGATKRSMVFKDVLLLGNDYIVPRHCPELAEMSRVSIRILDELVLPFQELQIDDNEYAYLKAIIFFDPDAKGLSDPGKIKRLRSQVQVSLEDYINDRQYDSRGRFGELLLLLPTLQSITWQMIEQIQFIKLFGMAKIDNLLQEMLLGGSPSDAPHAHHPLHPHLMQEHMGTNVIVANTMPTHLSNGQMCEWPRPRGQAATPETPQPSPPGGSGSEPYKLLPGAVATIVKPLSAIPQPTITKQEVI
Kind of assay: protein-binding microarray; COS-7 nuclear extract on double-stranded Agilent 4x180k PBM; binding buffer, salt, pH and temperature not given in the material; high values mean tight binding. The note with it: chain copies: 2; label: 3' end of strand 1 on the slide; dsDNA, one strand shown. The method in brief: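 Binding signal is the background-corrected, normalized gProcessedSignal calculated by Agilent software. It was measured by applying nuclear extracts of COS-7 cells transiently transfected with a human HNF4α isoform expression vector to a custom Agilent SurePrint G3 4x180k array of ~44,000 double-stranded ~60-nt test sequences in quadruplicate, then imaging bound HNF4α on an Agilent G2565CA scanner at 2-µm resolution.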
Consider “TGGACTTTGAACCTCTCTTCTTTTTCGTCTGCCTAGGGAGATTAGAGTATCGGTCGA”, for which the binding signal came out at 6.71 log2 normalized intensity.
Take “ATATGAAAGAGCCATGGACTGCTGACCTTTGCCTAGGGAGATTAGAGTATCGGTCGA”: the binding signal worked out at 6.32 log2 normalized intensity.
In the case of “AAAGGGACTCATCTCCAAACGAGACTTTGGGCCTAGGGAGATTAGAGTATCGGTCGA” it was 1.6 log2 normalized intensity; in that of “AGGGCCCTTCACTATTTTCAAAGGTCAACAGCCTAGGGAGATTAGAGTATCGGTCGA”, 3.49 log2 normalized intensity; in that of “TAATCCCTGAGCCTGGACCTTGGAATGTCAGCCTAGGGAGATTAGAGTATCGGTCGA”, 3.33 log2 normalized intensity.
With “AGGGTCTTTGCAACTGTGTGTGGCCTGCACGCCTAGGGAGATTAGAGTATCGGTCGA”, the binding signal came to 1.38 log2 normalized intensity.
In the case of “CCCAAGATGGATTGGGTCCACACATTCCTAGCCTAGGGAGATTAGAGTATCGGTCGA” it was -0.811 log2 normalized intensity; in that of “ATACAGAATCAATGCCTGATTCCAAAGTCCGCCTAGGGAGATTAGAGTATCGGTCGA”, 5.95 log2 normalized intensity; in that of “GCCCTTCCCCCCTCTGCAGCCTTACCCAGTGCCTAGGGAGATTAGAGTATCGGTCGA”, 4.59 log2 normalized intensity.
In the case of “AGCTCGCTCAGCTGGTTGCCCCTTTGACCCGCCTAGGGAGATTAGAGTATCGGTCGA” it was 7.89 log2 normalized intensity.
Take “ACCACTTTGAAATAGTGACCTCTGCTGGCCGCCTAGGGAGATTAGAGTATCGGTCGA”: the binding signal was 2.65 log2 normalized intensity.
Next, “CCACATTCTGAGACTAAAGAGTACACAAAGGCCTAGGGAGATTAGAGTATCGGTCGA”: -0.922 log2 normalized intensity.
Turning to “AGAAGCTTGGTATGTCTGATGAATAGAAAGGCCTAGGGAGATTAGAGTATCGGTCGA”, the binding signal came to 0.62 log2 normalized intensity.
As for “GTCAGTTGATAAACAGATAACTGGGGGCAAGCCTAGGGAGATTAGAGTATCGGTCGA”, the binding signal is 0.764 log2 normalized intensity.
In the case of “CGGTCAGCTGCTTGACTTAGTACATGGCCTGCCTAGGGAGATTAGAGTATCGGTCGA” it was 0.557 log2 normalized intensity; in that of “CCGTCCTGTCCTGGACTTTCCTTTGTTGGGGCCTAGGGAGATTAGAGTATCGGTCGA”, 2.3 log2 normalized intensity; in that of “GTGAGGTCACAGTATTCATTCCCCTAGTATGCCTAGGGAGATTAGAGTATCGGTCGA”, 2.55 log2 normalized intensity.
Turning to “CTTGGCTGTGCTGCCCTTTGCCCTTTGGGAGCCTAGGGAGATTAGAGTATCGGTCGA”, the binding signal came out at 7.11 log2 normalized intensity.
For the sequence “TCCTCAGGGAATTTCTAGGTTTGATCTTTGGCCTAGGGAGATTAGAGTATCGGTCGA”, the binding signal came to 2.95 log2 normalized intensity.
In the case of “CCACTGGAGTCTTGTTTGTCAAGTTTGGTAGCCTAGGGAGATTAGAGTATCGGTCGA” it was 1.81 log2 normalized intensity.
Next, “ATGTGGTATTAACATGTAAATATGACCTTTGCCTAGGGAGATTAGAGTATCGGTCGA”: 7.12 log2 normalized intensity; “TATTCCCAGGTTCCAAAGGTCACCCGTATTGCCTAGGGAGATTAGAGTATCGGTCGA”: 6.51 log2 normalized intensity; “CATCCTCATTGCCTCTGGGCTTTGATGGACGCCTAGGGAGATTAGAGTATCGGTCGA”: 1.64 log2 normalized intensity.
As for “TTATCATGTGGTATTAACATGTAAATATGAGCCTAGGGAGATTAGAGTATCGGTCGA”, the binding signal was 1.69 log2 normalized intensity.
Next, “GAGTACTTGGACTTTAACCTTTAGATTACTGCCTAGGGAGATTAGAGTATCGGTCGA”: 7.31 log2 normalized intensity.
In the case of “AAGAGATAAAAGAGAAGATAATGGATTGGGGCCTAGGGAGATTAGAGTATCGGTCGA” it was -0.492 log2 normalized intensity; in that of “TATCTTCGTATAGAAACAAGACAGAATGATGCCTAGGGAGATTAGAGTATCGGTCGA”, -0.775 log2 normalized intensity; in that of “ATGACCTTTGACTGAGATGGGAGCAGTGCTGCCTAGGGAGATTAGAGTATCGGTCGA”, 2.23 log2 normalized intensity.
In the case of “CCTGCCTCTCCTCTGAGCTTCATCCTGACCGCCTAGGGAGATTAGAGTATCGGTCGA” it was 1.62 log2 normalized intensity.
As for “CTGGAAATGTTTGTAGGGACTTTGACCCCTGCCTAGGGAGATTAGAGTATCGGTCGA”, the binding signal was found to be 9.92 log2 normalized intensity.
Next, “GTCCTTGATAAGCAAGATGACTTTGGTCTAGCCTAGGGAGATTAGAGTATCGGTCGA”: 1.78 log2 normalized intensity.
Next, “TACTTTGGACTGGGGACCTGGTCTGAGATAGCCTAGGGAGATTAGAGTATCGGTCGA”: 1.75 log2 normalized intensity; “GCAGTGGGACAAAGGTCACAGGAAAGGGACGCCTAGGGAGATTAGAGTATCGGTCGA”: 4.13 log2 normalized intensity; “GAAGGAGAGAGAGGGAGAGTGGCCTTTGGAGCCTAGGGAGATTAGAGTATCGGTCGA”: 2.89 log2 normalized intensity.
Take “AAGTTGGAATTTGGGTGATCCTGGTAGCAGGCCTAGGGAGATTAGAGTATCGGTCGA”: the binding signal was determined as 0.0957 log2 normalized intensity.
As to “GTGAGGCATCTGGACCATTGCTGACCTTGCGCCTAGGGAGATTAGAGTATCGGTCGA”, the binding signal was 3.01 log2 normalized intensity.
Take “ATTATCTGCTTTTATGACCTTTGACTGCAGGCCTAGGGAGATTAGAGTATCGGTCGA”: the binding signal is 6.64 log2 normalized intensity.
In the case of “AGACAACCTTTGGTCACTTGTAAGATACTGGCCTAGGGAGATTAGAGTATCGGTCGA” it was 2.43 log2 normalized intensity; in that of “AATGACCTTTGTCCAGCTGTGCCGAGCCTGGCCTAGGGAGATTAGAGTATCGGTCGA”, 4.02 log2 normalized intensity.
Next, “CAGTTGACCTTTGAACACCACAAGTTTGAAGCCTAGGGAGATTAGAGTATCGGTCGA”: 6.31 log2 normalized intensity.
In the case of “CAGTGGGGGGGGGGGGGGGGGTGTGTCTGTGCCTAGGGAGATTAGAGTATCGGTCGA” it was 1.34 log2 normalized intensity; in that of “AGATGGGGTGAACTTTGGACCACATATAGAGCCTAGGGAGATTAGAGTATCGGTCGA”, 7.14 log2 normalized intensity.
Take “GTTAGGAAACACTCTGTTTGTAAAGTCTACGCCTAGGGAGATTAGAGTATCGGTCGA”: the binding signal came out at 0.577 log2 normalized intensity.

The values are drawn from PMC10726135, “HNF4α isoforms regulate the circadian balance between carbohydrate and lipid metabolism in the liver”.
